Shown is part of a subset that was picked to be rich in hits.
DT40 TDP1 no CPT – qHTS for Inhibitors of human tyrosyl-DNA phosphodiesterase 1 (TDP1): qHTS in cells in absence of CPT; Potency, µM (top dose mostly 46.2 µM), for inactives: top-dose activity change, negative = growth inhibition, hits mostly inhibitors; DT40 Tdp1-/- hTDP1 cells, no CPT, ATP luminescence, 48 h; hit rate 15% among 420,000; AID 686978, 2013; also: potency is read from the fitted curve at half-maximal effect; nearly all actives have a fitted effect of over 55% in size
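A cellular qHTS used chicken DT40 cells lacking endogenous Tdp1 but carrying stably transfected human TDP1. Compounds were applied without camptothecin, and cell growth kinetics were judged by ATP-dependent luminescence after ≥48 hr.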
IL-1B inflam inh – inhibitors of inflammasome signaling (IL-1 beta secretion) | hit rate 4.7% among 360,000 | THP-1 LPS/ATP IL-1B secretion, AlphaLISA, 16 h; hits give low values | activity change, % at 57.5 µM; in the data active = activity change below about -50%; inconclusive = mostly about -30% to -49%
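Secreted IL-1B measured by AlphaLISA bead assay after 16 h compound exposure of THP-1 cells; compounds (final up to 57.5 uM) added 1 h before LPS (250 ng/mL) and ATP (1.25 mM) stimulation; lower signal means less secretion.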
HT1080 IDH1KD tx – kills HT-1080 cells with IDH1 knockdown; HT-1080 IDH1 knockdown viability, ATP luminescence, 48 h; Potency, µM (series often up to 46.1 µM), for inactives: top-dose activity, negative = toxicity, hits mostly cytotoxic; hit rate 2% among 360,000;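 also: potency is read from the fitted curve at half-maximal effect; 0% = DMSO wells and -100% = cell-free medium wells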
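Knockdown cells (IDH1KD HT-1080) received compounds 2 h after plating at 750 cells/well and were kept 48 h at 37 °C in 5% FBS RPMI. A CellTiter-Glo luminescence read gave % activity for curve fitting.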
DT40 TDP1 CPT – DT40-hTDP1 cell growth loss with CPT. chicken DT40 Tdp1-/-;hTDP1 cells + 20 nM CPT, ATP luminescence, 48 h. Potency, µM (doses to about 46.2 µM), for the others: at the highest dose activity change, negative = growth inhibition, hits mostly inhibitors. hit rate 12% among 420,000. AID 686979; also: potency is read from the fitted curve at half-maximal effect; nearly all actives have a fitted effect of over 55% in size
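Chicken DT40 Tdp1-/- cells complemented with human TDP1, 400 cells/well, exposed to compounds plus 20 nM camptothecin for at least 48 h at 37 C; viability read as ATP content by CellTiter-Glo luminescence.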
HT1080-NT tox – kills 2HG-producing HT-1080-NT fibrosarcoma cells | HT-1080-NT fibrosarcoma viability, CellTiter-Glo ATP luminescence, 48 h | Potency, µM (series often up to 46.1 µM), for the others: top-dose activity, negative = less viability, most hits filed as cytotoxic | hit rate 1.6% among 360,000 | AID 686970;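 also: NT is the 2HG producing partner of a matched IDH1 knockdown line; potency is read from the fitted curve at half-maximal effect; 0% = DMSO-treated cells and -100% = media-only wells without cells; nearly all actives have a fitted effect of over 55% in size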
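Toxicity toward the 2HG-producing NT line was scored as %Activity, normalised to DMSO and no-cell wells, from CellTiter-Glo luminescence after 48 hours' treatment.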
12-LOX inh – inhibitors of human 12S-lipoxygenase ALOX12; hit rate 1.1% among 580,000; purified 12hLO, xylenol orange hydroperoxide absorbance; Potency, µM (doses to about 108 µM), without a hit: at the highest dose activity change, negative = inhibition, most hits filed as inhibitors; AID 1671190; also: potency is read from the fitted curve at half-maximal effect
Target sequence (P18054 whole entry, looked up): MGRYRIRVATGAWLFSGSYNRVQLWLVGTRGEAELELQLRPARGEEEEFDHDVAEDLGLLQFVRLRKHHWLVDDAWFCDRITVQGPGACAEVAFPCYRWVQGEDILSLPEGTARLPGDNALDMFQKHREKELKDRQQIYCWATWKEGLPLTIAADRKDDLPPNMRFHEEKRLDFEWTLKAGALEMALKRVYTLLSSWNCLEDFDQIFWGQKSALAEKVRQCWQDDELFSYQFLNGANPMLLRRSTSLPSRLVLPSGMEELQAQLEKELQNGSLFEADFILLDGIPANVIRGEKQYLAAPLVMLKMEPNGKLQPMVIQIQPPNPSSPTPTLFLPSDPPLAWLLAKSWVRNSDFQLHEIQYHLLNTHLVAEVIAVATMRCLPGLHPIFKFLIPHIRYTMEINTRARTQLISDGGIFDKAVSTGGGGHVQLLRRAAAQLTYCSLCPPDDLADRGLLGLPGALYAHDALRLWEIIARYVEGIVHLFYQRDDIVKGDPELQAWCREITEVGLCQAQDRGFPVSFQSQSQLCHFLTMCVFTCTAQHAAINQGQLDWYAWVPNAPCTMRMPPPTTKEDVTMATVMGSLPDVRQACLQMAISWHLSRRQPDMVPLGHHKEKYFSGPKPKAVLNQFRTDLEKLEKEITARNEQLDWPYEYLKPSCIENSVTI
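Purified human 12hLO (150 nM final) in 25 mM Hepes, 0.01% Triton X-100, pH 7.0 was preincubated 15 min at room temperature with compound. Then 40 uM arachidonic acid was added, 30 min. Hydroperoxide was read by Fe-XO absorbance ratio 573/405 nm.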
Active calls of the source: *; ! = a repeat was not active; [ ] = remark or other dose. Unless noted, calls follow the shape of the dose curve; as a rule, active = well fitted curve in the direction sought with a large enough effect; inconclusive = small, poorly fitted or top-dose-only effect, or another doubt; inactive = no such curve, though single readings can be large; an effect the other way counts as inactive or inconclusive. Unless noted, % is scaled to controls: 0 for no effect and ±100 for the full control effect.

Results for COCCCNc1oc(/C=C/c2cc(OC)c(OC)c(OC)c2)nc1C#N ?
DT40 TDP1 no CPT: 23.1µM*; DT40 TDP1 CPT: inconclusive; 12-LOX inh: inconclusive

Results for Cc1ccc(SCC(=O)Nc2nnc(-c3ccco3)o2)cc1 ?
DT40 TDP1 no CPT: 29.1µM*; IL-1B inflam inh: 12.9; HT1080 IDH1KD tx: -8.6%; DT40 TDP1 CPT: -5.6%; HT1080-NT tox: -2.9%; 12-LOX inh: -10.9%

How did COc1cccc(-c2nc(-c3ccccn3)no2)c1OC do in these assays?
DT40 TDP1 no CPT: inconclusive; IL-1B inflam inh: -10.8; HT1080 IDH1KD tx: 18.6%; DT40 TDP1 CPT: 23.1µM*; HT1080-NT tox: 12.2%; 12-LOX inh: 0.0%[57.4 µM]

How did CCCSc1ccc([C@@H]2[C@H]3C(=O)N(CC)C(=O)[C@H]3[C@]3(C(=O)OC)CCCCN23)cc1OC do in these assays?
DT40 TDP1 no CPT: inconclusive; IL-1B inflam inh: -5.8; HT1080 IDH1KD tx: 1.2%; DT40 TDP1 CPT: inconclusive; HT1080-NT tox: 1.8%; 12-LOX inh: inconclusive

How did CC1CCCCN1C(=O)CSc1nnc(-c2cccc(Cl)c2)o1 (centres undefined) do in these assays?
DT40 TDP1 no CPT: inconclusive; DT40 TDP1 CPT: 16.4µM*; 12-LOX inh: -4.6%

How did CCC(C)NC(=O)c1ccc2nc(-c3cccs3)c(-c3cccs3)nc2c1 (centres undefined) do in these assays?
DT40 TDP1 no CPT: 12.6µM*; DT40 TDP1 CPT: 10µM*

How did O=C(Nc1ccc(S(=O)(=O)NCc2ccccc2)cc1)c1ccc(Br)o1 do in these assays?
DT40 TDP1 no CPT: 20.6µM*; IL-1B inflam inh: 24.3; HT1080 IDH1KD tx: -0.7%; DT40 TDP1 CPT: 20.6µM*; HT1080-NT tox: -2.5%; 12-LOX inh: -8.5%

How did NC(=O)c1ccc(COC(=O)c2c(F)cccc2F)cc1 do in these assays?
12-LOX inh: 20.7%

How did COc1cccc(C(=O)N2CCN(C(=O)c3cccc4ccccc34)CC2)c1OC do in these assays?
DT40 TDP1 no CPT: inconclusive; IL-1B inflam inh: 2.2; HT1080 IDH1KD tx: 7.1%; DT40 TDP1 CPT: inconclusive; HT1080-NT tox: 6.0%; 12-LOX inh: -15.2%

Results for CCCCC(=O)Nc1nc2c(OC)ccc(OC)c2s1 ?
DT40 TDP1 no CPT: -4.0%; IL-1B inflam inh: 29.1; HT1080 IDH1KD tx: -13.4%; DT40 TDP1 CPT: -27.2%; HT1080-NT tox: -5.9%; 12-LOX inh: 0.4%

Results for O=C(Nc1nnc(-c2ccco2)o1)c1ccc(Br)s1 ?
DT40 TDP1 no CPT: inconclusive; IL-1B inflam inh: 11.9; HT1080 IDH1KD tx: -18.3%; DT40 TDP1 CPT: inconclusive; HT1080-NT tox: -14.5%; 12-LOX inh: -3.9%

What do the screens show for `CC(=O)N1CC2(Cc3ccccc31)CN(C(=O)Cc1cccc(Cl)c1)C2`?
12-LOX inh: 12.1%

How did Cc1nnc(SC(C)C(=O)Nc2ccc(Cl)cn2)n1Cc1ccccc1 (centres undefined) do in these assays?
DT40 TDP1 no CPT: inconclusive; IL-1B inflam inh: -59.7*; HT1080 IDH1KD tx: -5.1%[9.24 µM]; DT40 TDP1 CPT: -26.3%; HT1080-NT tox: inconclusive; 12-LOX inh: -15.4%

How did O=C(COc1ccc(Cl)cc1)N1CCN(Cc2ccc3c(c2)OCO3)CC1 do in these assays?
DT40 TDP1 no CPT: inconclusive; IL-1B inflam inh: -50.9*!; HT1080 IDH1KD tx: 10.5%; DT40 TDP1 CPT: inconclusive; HT1080-NT tox: 28.0%; 12-LOX inh: inconclusive

What do the screens show for `CCN(CC)S(=O)(=O)c1ccc(N(C)C)c(NC(=O)C2CCCC2)c1`?
DT40 TDP1 no CPT: -11.8%; IL-1B inflam inh: -53.9*; HT1080 IDH1KD tx: -1.4%; DT40 TDP1 CPT: -15.1%; HT1080-NT tox: -8.8%; 12-LOX inh: -0.3%

Results for O=C1/C(=C/c2cccc(Br)c2)SC(=S)N1/N=C/c1cc([N+](=O)[O-])ccc1O ?
DT40 TDP1 no CPT: inconclusive; IL-1B inflam inh: -12.5; HT1080 IDH1KD tx: -1.7%; DT40 TDP1 CPT: 23.1µM*; HT1080-NT tox: 3.1%; 12-LOX inh: -25.6%

How did O=C(Nc1ccccc1Cl)C12CC3CC(CC(C3)C1)C2 do in these assays?
12-LOX inh: -22.1%

How did Cc1ccc(S(=O)(=O)CCC(=O)N2CCN(c3ccc(Cl)cc3)CC2)cc1 do in these assays?
DT40 TDP1 no CPT: 20.6µM*; IL-1B inflam inh: 0.0; HT1080 IDH1KD tx: -24.7%; DT40 TDP1 CPT: 13µM*; HT1080-NT tox: 1.8%[9.24 µM]; 12-LOX inh: inconclusive

What do the screens show for `COc1cc(-c2cc3nc(NCc4cccs4)ccn3n2)cc(OC)c1OC`?
DT40 TDP1 no CPT: 10.3µM*; IL-1B inflam inh: -7.4; HT1080 IDH1KD tx: inconclusive; DT40 TDP1 CPT: 10.3µM*; HT1080-NT tox: inconclusive; 12-LOX inh: 22.0%

Results for CNc1oc(-c2ccccc2F)nc1S(=O)(=O)c1ccc(C)cc1 ?
DT40 TDP1 no CPT: -17.8%; IL-1B inflam inh: -6.8; HT1080 IDH1KD tx: 2.2%; DT40 TDP1 CPT: -2.8%; HT1080-NT tox: -0.5%; 12-LOX inh: 423.4%

Results for CCc1nc2ccc(C(=O)Nc3cccc(OCC(=O)N(C)C)c3)cn2c1N(CC)CCN(C)C ?
DT40 TDP1 no CPT: 9.0%; IL-1B inflam inh: 9.2; HT1080 IDH1KD tx: 4.1%; DT40 TDP1 CPT: 9.8%; HT1080-NT tox: 17.0%; 12-LOX inh: -11.9%

How did O=C(O)CCn1cc(C(C(=O)O)N2CCN(Cc3ccncc3)CC2)c2ccc(F)cc21 (centres undefined) do in these assays?
12-LOX inh: -24.5%

How did COc1ccc(C(=O)N2CCC(N3CCN(c4ccccc4)CC3)CC2)cc1OC do in these assays?
DT40 TDP1 no CPT: -21.0%; IL-1B inflam inh: -12.9; HT1080 IDH1KD tx: 6.3%; DT40 TDP1 CPT: -13.5%; HT1080-NT tox: 21.2%; 12-LOX inh: -20.1%

What do the screens show for `O=C(Nc1ccc(CC(=O)N2CCOCC2)cc1)c1ccc(Cl)cc1`?
12-LOX inh: 21.3%

What do the screens show for `Cc1cc(Oc2nc3c(C)cccn3c(=O)c2/C=C(\C#N)S(=O)(=O)c2ccc(Cl)cc2)ccc1Cl`?
DT40 TDP1 no CPT: 23.1µM*; IL-1B inflam inh: -10.2; HT1080 IDH1KD tx: -0.1%; DT40 TDP1 CPT: inconclusive; HT1080-NT tox: 0.3%; 12-LOX inh: -14.8%

Results for Cc1ccccc1CN1CCc2nc(N3CCN(c4ncccn4)CC3)ncc2C1 ?
DT40 TDP1 no CPT: 20.6µM*; DT40 TDP1 CPT: inconclusive; 12-LOX inh: inconclusive

What do the screens show for `Cc1cc(C(=O)CN2C(=O)NC3(CCCc4ccccc43)C2=O)c(C)n1Cc1cccs1` (centres undefined)?
DT40 TDP1 no CPT: inconclusive; IL-1B inflam inh: inconclusive; HT1080 IDH1KD tx: -16.5%; DT40 TDP1 CPT: 16.4µM*; HT1080-NT tox: -20.6%; 12-LOX inh: -1.0%

Results for CCN(CC)c1ccc(S(=O)(=O)N2CCCCC2)cc1NC(=O)C1CCC1 ?
DT40 TDP1 no CPT: inconclusive; IL-1B inflam inh: -17.9; HT1080 IDH1KD tx: 0.5%; DT40 TDP1 CPT: 18.4µM*; HT1080-NT tox: 0.0%; 12-LOX inh: -13.8%

Results for CN(Cc1ccsc1)C(=O)CCc1ccsc1 ?
12-LOX inh: 0.5%
